# The supplement of paper PMC10338343
# ± gives the standard deviation.
# Key:
# [1] = system: MILI (PIWIL2) piRISC loaded with L1MC piRNA (26 nt); test: pre-steady-state target cleavage rate (min^-1); guide: L1MC piRNA 5'p-UAACUAAAUACUAUGCAAGCUGUAGG; higher = faster piRNA-guided slicing of the target;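 further: 1 nM active piRISC with 0.1 nM target library at 33 °C single turnover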
# How it was run: (§1)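 For Cleave-'n-Seq, a transcribed, DNA-blocked target RNA library […] met 1 nM active affinity-purified piRISC with one synthetic guide at 33 °C for 0–8 or 0–960 min in HEPES–potassium acetate buffer, with or without 500 nM GTSF1 partner protein. Uncleaved targets were sequenced and normalised to depth and weakly complementary targets, with three trials pooled and k3 capped at 0.0001 min^-1. A burst-and-steady-state fit supplied the pre-steady-state cleavage rate.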
# [2] = system: EfPiwi piRISC loaded with L1MC piRNA (26 nt); test: pre-steady-state target cleavage rate (min^-1); auxiliary factor: 500 nM Ephydatia muelleri Gtsf1; guide: L1MC piRNA 5'p-UAACUAAAUACUAUGCAAGCUGUAGG; MIWI and MILI are mouse PIWI proteins and EfPiwi is from a freshwater sponge; tags in brackets are library labels; higher = faster piRNA-guided slicing of the target
# How it was run: as §1
# [3] = auxiliary factor: 500 nM mouse GTSF1
# [4] = auxiliary factor: none (no GTSF1)
Sequence,"pre-steady-state target cleavage rate [1, 3]",pre-steady-state target cleavage rate [2],"pre-steady-state target cleavage rate [1, 4]"
UCCUGGUACAGCUUGCAUACUAUUAAGUUA,0.0468 ± 0.016,0.00282 ± 0.0022,–
UCCUGCUACAGCUUGCAUAGUAUUUAGCUUA,0.161 ± 0.037,0.00522 ± 0.0019,–
UCCUGGAUCAGCUUGCAUACUAUUUACUUA,0.0867 ± 0.02,0.00362 ± 0.0032,–
UCCUGGAACAGCUUGCAUACUAAUUAGUUA,0.0355 ± 0.0087,0.00305 ± 0.0029,–
UCCUGCUUCAGCUUGCAUAGUAUUUAGAAA,0.195 ± 0.037,0.00434 ± 0.0021,–
UCCUGGAUCAGCUUGCAUAGGAUUUAGUUA,0.0049 ± 0.0037,0.0025 ± 0.0024,–
UCCUCCUACAGCUUGCAUAGUUAAUAGUAA,0.0122 ± 0.0056,0.00511 ± 0.003,–
UCCUGGAACAGCUUGCAUAGUAUAAAGAAA,0.0192 ± 0.0088,0.00217 ± 0.0021,–
UCCUGCUACAGCUUGCAUACAAUUUAGUUA,–,0.00307 ± 0.0028,0.00287 ± 0.0025
UCCUGGUACACCUUGCAUAGUAUUUAGAUA,0.0475 ± 0.016,0.00278 ± 0.0024,–
UCCUCCUACAGCUUGCAUAGUAUUAAGAUA,0.125 ± 0.032,0.00411 ± 0.0022,–
UCCUGCUACAGCUAGCAUAGUAUUAAGUUA,0.3 ± 0.032,0.00662 ± 0.0026,–
UCCUCCUACAGCUUGCAUACUAAUUAGUUA,0.0267 ± 0.0069,0.00358 ± 0.0017,–
UCCUGCUACAGCUUGCAUAGUAUAAUCAAA,0.0335 ± 0.013,0.00391 ± 0.0037,–
UCCUGGAUCAGCAUCCAUAGUAUUUAGUUA,0.103 ± 0.022,0.00269 ± 0.0023,–
UCCUGCUACAGCUUGCAUACUAUUUAGUAA,0.0862 ± 0.018,0.00476 ± 0.0026,–
UCCUCCUACAGCUUGGAUAGUAUUUACAAA,0.021 ± 0.0081,0.00267 ± 0.0022,–
UCCUCCUACAGCUUGCAUAGUAUAAACAAA,0.165 ± 0.043,0.00398 ± 0.0028,–
UCCUGCUACAGCUUGCAUAGUUUUUAGAUA,0.0373 ± 0.011,0.00319 ± 0.0018,–
UCCUCCUACAGCUUGCAUAGAAUUUAGAUA,0.0558 ± 0.014,0.00317 ± 0.0015,–

Sequence,"pre-steady-state target cleavage rate [1, 3]",pre-steady-state target cleavage rate [2],"pre-steady-state target cleavage rate [1, 4]"
UCCUGGAUGAGCUUGCAUAGUAUUUACAUA,0.0149 ± 0.0065,0.00323 ± 0.0028,–
UCCUGCUACAGCUUGCAUAGUAUUUAGUAUA,0.292 ± 0.044,0.00675 ± 0.0019,–
UCCUCCUACAGCUAGCAUAGUAUUUAGAUA,0.144 ± 0.025,0.00495 ± 0.0024,–
UCCUGGAACAGCUUGCAUAGUAUUUACAAA,0.222 ± 0.048,0.00238 ± 0.0019,–
UCCUGCUACAGCUUGCAUAGAUUUUACAAA,0.00852 ± 0.0044,0.00292 ± 0.0018,–
UCCUGGAACAGCUUGCAUAGCAUUUAGUUA,0.0886 ± 0.013,0.00399 ± 0.0015,–
UCCUGGAUCAGCUUGCAUAGUAUUUAAUUA,0.0429 ± 0.0097,0.00916 ± 0.0034,–
UCCUGCUACAGCUUGCAUAGUAUGUUAGUUA,0.164 ± 0.036,0.00247 ± 0.002,–
UCCUGCUACAGCUUGCAUAGUAAUUAGAAA,0.0259 ± 0.0091,0.00362 ± 0.0016,–
UCCUCCUAGAGCUUGCAUAGUAUUUACUUA,0.146 ± 0.03,0.00356 ± 0.0033,–
UCCUCCUACAGCUUGCAUAGUUUUAAGUUA,0.0543 ± 0.012,0.00431 ± 0.0024,–
UCCUGGAACACCUUGCAUAGUAUAUAGUUA,0.189 ± 0.033,0.0051 ± 0.0035,–
UCCUGGAUCAGCUUGCUUAGUUUUUAGUUA,0.0369 ± 0.011,0.00518 ± 0.0042,–
UCCUGCUACAGCUUGCAUACGUAUUUAGUUA,0.00697 ± 0.0042,0.00225 ± 0.0022,–
UCCUGGAUGUGCUUGCAUAGCAUUUAGUUA,0.0436 ± 0.012,0.00505 ± 0.0018,–
UCCUCCUACAGCUUCCAUAGUAUUUACUUA,0.0137 ± 0.0064,0.00277 ± 0.0024,–
UCCUCCUACAGCUUGCAUAGUAUGUAGUUA,0.041 ± 0.015,0.00354 ± 0.0013,–
UCCUCCUACAGCUUGCAUAGCAUUUAGUUA,0.0883 ± 0.013,0.00463 ± 0.0019,–
UCCUGCUAGAGCUUGCAUACUAUUUAGUUA,0.0842 ± 0.018,0.00515 ± 0.0018,–
UCCUGGAACAGCUUGCAUAGGUAUUUAGUUA,–,0.00262 ± 0.0026,0.00517 ± 0.0026

Sequence,"pre-steady-state target cleavage rate [1, 3]",pre-steady-state target cleavage rate [2],"pre-steady-state target cleavage rate [1, 4]"
UCCUCCUACAGCUUGCAUAGUAAUUAGAUA,0.179 ± 0.046,0.00553 ± 0.0026,–
UCCUGCUACAGCUUGCGAUAGUAUUUAGUUA,0.0073 ± 0.0045,0.00987 ± 0.0026,–
UCCUGCAACAGCUUGCAUAGUAUUUAGAAA,0.138 ± 0.026,0.00432 ± 0.0016,–
UCCUGGUACAGCUUGCAUAGUAUUAAGAAA,0.0213 ± 0.0097,0.00387 ± 0.0017,–
UCCUGGAACAGCUUGCAUAGUAUUUCAGUUA,0.131 ± 0.028,0.00308 ± 0.0026,–
UCCUCCAACAGCUUGCAUAGUAUUUACUUA,0.122 ± 0.022,0.00475 ± 0.0037,–
UCCUGGAACAGCUUGCAUAGUAUUGAGUUA,0.172 ± 0.029,0.00624 ± 0.0022,–
UCCUGGAUCAGCUUGCUUAGUAUUUACAAA,0.0696 ± 0.019,0.00612 ± 0.0047,–
UCCUCCUACAGCUUGCUUAGUAUUUUCAAA,0.0605 ± 0.014,0.00322 ± 0.003,–
UCCUCCUACACGAUGCAUAGUAUUUAGAAA,0.102 ± 0.021,0.00369 ± 0.0021,–
UCCUGGAUGUGCUUGACAUAGUAUUUAGUUA,0.0338 ± 0.009,0.0797 ± 0.03,–
UCCUGCUACAGCUUGCAUAGUAUUUAGGUA,0.143 ± 0.034,0.00342 ± 0.0016,–
UCCUGGAUCAGCUUGCAUUGUAUUUAGUAA,0.144 ± 0.014,0.00441 ± 0.0018,–
UCCUGGAUGAGCUUGCAUAGUAUUUCGUUA,0.0995 ± 0.028,0.00352 ± 0.0019,–
UCCUGGAUGUGCUUGGCAUAGUAUUUAGUUA,0.19 ± 0.057,0.00458 ± 0.0029,–
UCCUGGAACAGCUUGCAUAGUAUUUUCUUA,0.0439 ± 0.014,0.00388 ± 0.0027,–
UCCUGCUACAGCUUGCAAUAGUAUUUAGUUA,0.0355 ± 0.0093,0.006 ± 0.0018,–
UCCUGGAUCAGCUUGCUAUAGUAUUUAGUUA,0.0101 ± 0.0052,0.00528 ± 0.0019,–
UCCUCCUACUCGUUGCAUAGUAUUUAGAAA,0.076 ± 0.019,0.004 ± 0.0035,–
UCCUGCUAGAGCUUGCAUAGUAUUUACAAA,0.146 ± 0.039,0.00266 ± 0.0021,–
